This is a sample that favours compounds with a hit; in the whole collection about 19% have one here.
IL1B secr inh – inhibitors of inflammasome signaling (IL-1 beta secretion); activity change, % at 57.5 µM; AID 743279; THP-1 LPS/ATP IL-1B secretion, AlphaLISA, 16 h; hits give low values; actives 4.7% (n = 360,000); in the data active means activity change below about -50%; inconclusive means mostly about -30% to -49%
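THP-1 cells pretreated 1 hr with compounds (up to 57.5 uM final), then stimulated with LPS (250 ng/mL final) plus ATP (1.25 mM final); secreted IL-1B measured by AlphaLISA after 16 hr, decreased signal indicating inhibition.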
HT1080 IDH1KD tx – HT-1080 IDH1 knockdown cell toxicity (counter line). HT-1080 IDH1 knockdown viability, ATP luminescence, 48 h. Potency, µM (titrated, usually from 46.1 µM), for inactives: at the top dose activity, negative = toxicity, most hits filed as cytotoxic. actives 2% (n = 360,000);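 further: potency means the concentration at half of the fitted maximal effect; 0% = DMSO wells and -100% = cell-free medium wells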
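% activity derives from luminescence (CellTiter-Glo), normalised to DMSO and no-cell wells. HT-1080-IDH1KD cells, 750/well, had 48 h compound exposure at 37 °C.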
HT1080NT lethal – kills 2HG-producing HT-1080-NT fibrosarcoma cells. HT-1080-NT fibrosarcoma viability, CellTiter-Glo ATP luminescence, 48 h. Potency, µM (series often up to 46.1 µM), for the others: top-dose activity, negative = less viability, hits mostly cytotoxic. actives 1.6% (n = 360,000). AID 686970;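 further: NT is the 2HG producing partner of a matched IDH1 knockdown line; potency means the concentration at half of the fitted maximal effect; 0% = DMSO-treated cells and -100% = media-only wells without cells; nearly all actives have a fitted effect of over 55% in size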
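Luminescent CellTiter-Glo readout after 48 hours of compound exposure at 37 degrees C defined viability of HT-1080-NT cells. Activity was normalized to DMSO wells and cell-free media wells; concentration-response curves were fitted and assigned curve classes.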
DT40 TDP1 CPT – growth inhibition of DT40 Tdp1-/-;hTDP1 cells with camptothecin (screen for TDP1 inhibitors) | AID 686979 | actives 12% (n = 420,000) | Potency, µM (titrated, usually from 46.2 µM), without a hit: top-dose activity change, negative = growth inhibition, actives largely listed as inhibitors | chicken DT40 Tdp1-/-;hTDP1 cells + 20 nM CPT, ATP luminescence, 48 h; further: potency means the concentration at half of the fitted maximal effect; nearly all actives have a fitted effect of over 55% in size
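Chicken DT40 Tdp1-/- cells complemented with human TDP1, 400 cells/well, exposed to compounds plus 20 nM camptothecin for at least 48 h at 37 C; viability read as ATP content by CellTiter-Glo luminescence.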
TDP1 cell noCPT – qHTS for Inhibitors of human tyrosyl-DNA phosphodiesterase 1 (TDP1): qHTS in cells in absence of CPT. DT40 Tdp1-/- hTDP1 cells, no CPT, ATP luminescence, 48 h. Potency, µM (titrated, usually from 46.2 µM), without a hit: at the highest dose activity change, negative = growth inhibition, hits mostly inhibitors. actives 15% (n = 420,000). AID 686978, 2013; further: potency means the concentration at half of the fitted maximal effect; nearly all actives have a fitted effect of over 55% in size
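Growth of hTDP1-complemented DT40 Tdp1-knockout cells is measured by ATP luminescence after at least 48 hr compound exposure at 37 °C, with DMSO substituting for the 20 nM CPT used in the parallel screen.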
Starred values were filed as active, the others as inactive; [ ] = dose if it differs, or a comment. Unless noted, the call rests on the fitted dose curve; in most records, active means well fitted curve in the direction sought with a large enough effect; inconclusive means small, poorly fitted or top-dose-only effect, or another doubt; inactive means no such curve, though single readings can be large; an effect the other way counts as inactive or inconclusive. Unless noted, on the % scale 0 is the no-effect control and ±100 the full control effect.

Cc1ccc([N+](=O)[O-])cc1NC(=O)c1ccc(C(C)(C)C)cc1 was read as IL1B secr inh inconclusive, HT1080 IDH1KD tx -13.8%[9.24 µM], HT1080NT lethal inconclusive, DT40 TDP1 CPT inconclusive and TDP1 cell noCPT 13µM*.
Screening O=C(C[n+]1cc(-c2ccc(Br)cc2)n2c1CCCCC2)c1ccccc1 returned IL1B secr inh -55.7*, HT1080 IDH1KD tx -19.1%, HT1080NT lethal 2.8%, DT40 TDP1 CPT inconclusive and TDP1 cell noCPT 16.4µM*.
Screening Cc1ccc(S(=O)(=O)N(C)C)cc1NC(=O)COC(=O)c1c(-c2ccccc2)noc1C returned IL1B secr inh -7.8, HT1080 IDH1KD tx 4.3%, HT1080NT lethal 4.2%, DT40 TDP1 CPT -23.4% and TDP1 cell noCPT inconclusive.
`COC(=O)C(C)N(C(=O)c1ccc(Cl)cc1)c1c(C)cccc1C` (stereo not given) gave IL1B secr inh 4.7, HT1080 IDH1KD tx -1.1%, HT1080NT lethal 5.7%, DT40 TDP1 CPT 14.6µM* and TDP1 cell noCPT inconclusive.
`O=C1c2ccccc2C(=O)C12OC2c1cccc2ccccc12` (stereo not given) gave IL1B secr inh 10.9, HT1080 IDH1KD tx -4.0%, HT1080NT lethal -19.8%, DT40 TDP1 CPT inconclusive and TDP1 cell noCPT inconclusive.
CCOC(=O)c1c(NC(=O)CN2CCOCC2)sc(C(=O)NC)c1C was read as IL1B secr inh -3.4, HT1080 IDH1KD tx -9.5%, HT1080NT lethal 0.3%, DT40 TDP1 CPT -0.8% and TDP1 cell noCPT -15.7%.
`Cc1cc(=O)c2c(O)cc(O)c(C)c2o1` gave DT40 TDP1 CPT inconclusive and TDP1 cell noCPT 20.6µM*.
CCC(=O)N1CCc2cc(Br)cc(S(=O)(=O)N3CCN(c4ccccc4OC)CC3)c21 was read as DT40 TDP1 CPT inconclusive and TDP1 cell noCPT 23.1µM*.
`COC(=O)c1ccc(Sc2ccccc2NS(=O)(=O)c2ccc(C)cc2)nc1` gave IL1B secr inh 25.9, HT1080 IDH1KD tx 18.8%, HT1080NT lethal -1.9%, DT40 TDP1 CPT -5.2% and TDP1 cell noCPT -20.1%.
Screening CC(=O)NC(c1cccc(F)c1)c1nc(-c2cnn(C)c2)cs1 (stereo not given) returned IL1B secr inh 42.0, HT1080 IDH1KD tx 18.8%, HT1080NT lethal inconclusive, DT40 TDP1 CPT inconclusive and TDP1 cell noCPT 23.1µM*.
For CCOc1ccccc1Nc1nnc(SCC(=O)N(C)C2CCS(=O)(=O)C2)s1 (stereo not given) the results were IL1B secr inh -60.8*, HT1080 IDH1KD tx 19.6%, HT1080NT lethal 17.1%, DT40 TDP1 CPT -21.3% and TDP1 cell noCPT inconclusive.
For COc1ccccc1CN1CC2(CCN(S(C)(=O)=O)CC2)C1 the results were DT40 TDP1 CPT 0.9% and TDP1 cell noCPT -13.1%.
For O=S(=O)(c1ccc(F)cc1)N1CCN(CC(O)COCC2CCCO2)CC1 (stereo not given) the results were IL1B secr inh -10.0, HT1080 IDH1KD tx 11.0%, HT1080NT lethal 3.0%, DT40 TDP1 CPT -15.6% and TDP1 cell noCPT 1.1%.
`CCCCn1c(N)c(N(CCOC)C(=O)C2CC(=O)N(c3ccc(CC)cc3)C2)c(=O)[nH]c1=O` (stereo not given) gave IL1B secr inh -13.2, HT1080 IDH1KD tx 2.9%, HT1080NT lethal -4.7%[9.24 µM], DT40 TDP1 CPT -2.8% and TDP1 cell noCPT 7.3%.
For Cc1ccc(C23CC4CC(CC(C(N)=O)(C4)C2)C3)cc1 the results were IL1B secr inh 9.6, HT1080 IDH1KD tx 0.0%, HT1080NT lethal -0.6%, DT40 TDP1 CPT 14.6% and TDP1 cell noCPT -2.6%.
`COCCNC(=O)c1c(N)n(/N=C/c2ccc(F)cc2)c2nc3ccccc3nc12` gave IL1B secr inh -25.8, HT1080 IDH1KD tx 10.2%, HT1080NT lethal 6.8%, DT40 TDP1 CPT inconclusive and TDP1 cell noCPT inconclusive.
Cc1ccc(-n2c(COc3ccccc3)nnc2SCC(=O)O)cc1 was read as IL1B secr inh -3.9, HT1080 IDH1KD tx -1.4%, HT1080NT lethal 10.5%, DT40 TDP1 CPT -4.1% and TDP1 cell noCPT -3.9%.
Screening O=C(COC(=O)c1cc([N+](=O)[O-])ccc1N1CCOCC1)NC1CCCCC1 returned IL1B secr inh -7.1, HT1080 IDH1KD tx 4.7%, HT1080NT lethal 5.1%, DT40 TDP1 CPT 16.8% and TDP1 cell noCPT -6.3%.
Screening COc1ccc(Br)cc1CN(C)C(C)C(=O)Nc1cc([N+](=O)[O-])ccc1OC (stereo not given) returned IL1B secr inh 33.4, HT1080 IDH1KD tx -2.0%, HT1080NT lethal -4.6%, DT40 TDP1 CPT inconclusive and TDP1 cell noCPT 23.1µM*.
`CC(OC(=O)Cc1n[nH]c(=O)c2ccccc12)C(=O)N(C)c1ccccc1` (stereo not given) gave IL1B secr inh 5.1, HT1080 IDH1KD tx inconclusive, HT1080NT lethal inconclusive, DT40 TDP1 CPT 8.2µM* and TDP1 cell noCPT 16.4µM*.
For CCC(C(=O)Nc1ccccc1Cl)n1nc(C)c2c(C)n(-c3ccccc3)nc2c1=O (stereo not given) the results were IL1B secr inh -18.6, HT1080 IDH1KD tx inconclusive, HT1080NT lethal 8.5%, DT40 TDP1 CPT inconclusive and TDP1 cell noCPT inconclusive.
For S=C(NCCc1ccccc1)Nc1ncccn1 the results were IL1B secr inh -6.4, HT1080 IDH1KD tx -8.1%, HT1080NT lethal -4.0%, DT40 TDP1 CPT 1.5% and TDP1 cell noCPT -16.7%.
Screening Cc1ccc(-n2c(C)nnc2SCC(=O)N2CCc3ccccc3C2)cc1 returned IL1B secr inh 0.0, HT1080 IDH1KD tx 17.1%, HT1080NT lethal 2.0%, DT40 TDP1 CPT -7.6% and TDP1 cell noCPT -28.1%.
Screening c1cncc(-c2nc(N3CCOCC3)c3ccccc3n2)c1 returned IL1B secr inh inconclusive, HT1080 IDH1KD tx -26.1%, HT1080NT lethal inconclusive, DT40 TDP1 CPT inconclusive and TDP1 cell noCPT 35.5µM*.
Screening COc1ccc(CNc2nc3ccccc3n2Cc2ccc(Cl)cc2)cc1OC returned IL1B secr inh -88.7*, HT1080 IDH1KD tx 16.4µM*, HT1080NT lethal 20.6µM*, DT40 TDP1 CPT 16.4µM* and TDP1 cell noCPT 13µM*.
`COc1cccc(-c2csc(N3CCN(C(=O)NC45CC6CC(CC(C6)C4)C5)CC3)n2)c1` gave IL1B secr inh -9.7, HT1080 IDH1KD tx inconclusive, HT1080NT lethal -23.1%, DT40 TDP1 CPT inconclusive and TDP1 cell noCPT 13µM*.
`O=c1cc(NCCCO)c2ccccc2o1` gave IL1B secr inh 5.3, HT1080 IDH1KD tx 5.8%, HT1080NT lethal 4.8%, DT40 TDP1 CPT 1.2% and TDP1 cell noCPT 5.9%.
Screening CN(C)CCN(C)c1cc2c(c3c1ccn3C)C1CCC2O1 (stereo not given) returned IL1B secr inh -3.5, HT1080 IDH1KD tx 4.1%, HT1080NT lethal 6.7%, DT40 TDP1 CPT inconclusive and TDP1 cell noCPT inconclusive.
COc1ccc(NC(=O)C2=C(C)Nc3c(C(=O)Nc4ccc(C)cc4)cnn3C2c2cc(OC)ccc2OC)cc1 (stereo not given) was read as DT40 TDP1 CPT -3.7% and TDP1 cell noCPT inconclusive.
